697 NFkB inh: inhibitors of PMA/ionomycin-induced NF-kB reporter, 697 cells, primary screen, B-cell NF-kB inhibitor project, cell-based, luminescence, uHTS; 330,000 tested, 0.33% active; inhibition, % at 4 µM; 697 B-cell NF-kB luciferase reporter, 16 h; in the data active = inhibition above about 35%
COUP-TFII inh: NR2F2 transcriptional activity inhibitors, primary screen, cell-based, luciferase reporter, HEK293T, luminescence. COUP transcription factor 2 (Homo sapiens), P24468. HEK293T NGFI-A luciferase reporter. inhibition, % at 8.6 µM. 370,000 tested, 0.7% active. AID 686940, 2013;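 active = inhibition above a per-plate cutoff, mean inhibition of test wells between control levels plus 3 SD, cut at about 38% in these data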;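 note: cells cotransfected with COUP-TFII expression vector driving the NGFI-A reporter; 0% = median of COUP-TF2 test wells and 100% = reporter-only cells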
Target sequence (P24468 whole entry, looked up): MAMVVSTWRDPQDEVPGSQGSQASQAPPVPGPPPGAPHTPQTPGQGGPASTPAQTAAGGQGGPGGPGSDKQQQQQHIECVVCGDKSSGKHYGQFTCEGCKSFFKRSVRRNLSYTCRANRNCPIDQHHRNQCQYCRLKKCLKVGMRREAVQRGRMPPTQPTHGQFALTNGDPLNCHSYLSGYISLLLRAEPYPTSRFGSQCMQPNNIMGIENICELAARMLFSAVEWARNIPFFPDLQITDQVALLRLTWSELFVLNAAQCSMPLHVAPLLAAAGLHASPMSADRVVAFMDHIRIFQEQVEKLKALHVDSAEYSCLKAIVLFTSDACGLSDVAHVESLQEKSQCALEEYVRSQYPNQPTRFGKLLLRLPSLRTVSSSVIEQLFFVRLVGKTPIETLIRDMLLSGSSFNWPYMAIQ
Jurkat NFkB inh: inhibitors of induced NF-kB luciferase reporter, primary screen, TCR NF-kB activation inhibitor project, cell-based, luminescence, uHTS; Jurkat, PMA/ionomycin-induced NF-kB luciferase reporter; inhibition, % at 4 µM; 330,000 tested, 0.53% active; in the data active = inhibition above about 50%
H9c2 protect: cardioprotection against H2O2-induced cell death, primary screen, uHTS, H9c2 cells, ATPLite luminescence. 360,000 tested, 0.63% active. protection from H2O2 cell death, % at 20 µM. H9c2 cardiomyocytes, H2O2 injury protection, 2 h. AID 588492, 2011;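 active = compounds giving at least 50% protection of heart cells from peroxide-induced death in the single-dose screen, raw or plate-pattern-corrected value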;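 note: 0% = DMSO wells with peroxide and 100% = DMSO wells without peroxide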
Gli-Sufu antag: Gli-Sufu pathway antagonists, primary screen, luciferase luminescence, Sufu-KO-LIGHT cells, uHTS | Sufu-KO-LIGHT fibroblasts, Gli luciferase reporter luminescence | inhibition, % at 5 µM | 340,000 tested, 0.74% active | AID 588413, 2011;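 active = inhibition above about 55%, limit read from the data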;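 note: 0% = DMSO-treated cells and 100% = wells with medium but no cells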
TAG inh: inhibitors of triacylglycerol accumulation, primary screen, cell-based, uHTS, fluorescence, H9c2; inhibition, % at 12.5 µM; 230,000 tested, 0.66% active; H9c2 cells, Nile Red lipid (TAG) fluorescence; cells loaded with 200 µM oleic acid;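 active = pattern-corrected inhibition of lipid staining of at least 50% with the nuclear-stain viability signal not falling by more than 50%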;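 note: 0% = DMSO wells and 100% = triacsin C control wells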
Jurkat NFkB conf: PMA/ionomycin-induced NF-kB reporter inhibitors, Jurkat retest, confirmation, T-cell NF-kB inhibitor project, cell-based, luminescence, single concentration. shares compounds with Jurkat NFkB inh. Jurkat NF-kB luciferase, 16 h. inhibition, % at 4 µM. 2,700 tested, 27% active. AID 435020, 2010;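 active = inhibition reaching about 45% at 4 µM in either replicate, limit read from the data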;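 note: plate controls were PMA/ionomycin stimulated DMSO wells for no effect and unstimulated DMSO wells for full effect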
697 NFkB conf: PMA/ionomycin-induced NF-kB reporter inhibitors, 697 retest, confirmation, B-cell NF-kB inhibitor project, cell-based, luminescence, single concentration; shares compounds with 697 NFkB inh; 697 B-cell NF-kB luciferase, 16 h; inhibition, % at 4 µM; 2,000 tested, 35% active; in the data active = inhibition mostly above about 28%, no sharp cut-off; inactive = mostly below about 22%
Gli antag conf: Gli-SUFU pathway antagonists, confirmation, single concentration, luciferase luminescence, Sufu-KO-LIGHT cells | shares compounds with Gli-Sufu antag | Gli luciferase reporter | inhibition, % at 5 µM | 2,500 tested, 40% active | AID 602428, 2012;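 active = mean inhibition at 5 µM reaching about 45%, limit read from the data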;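 note: plate controls were DMSO-treated cells for no effect and wells lacking cells for full effect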
SufuKO cytotox: cytotoxicity in Sufu-KO-LIGHT cells, confirmation, cytotoxicity control for Gli-SUFU antagonist project, cell-based, ATP luminescence, single concentration; 2,500 tested, 32% active; AID 651994, 2013; shares compounds with Gli-Sufu antag; cytotoxicity, % at 5 µM;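 active = mean cytotoxicity at 5 µM above about 25%, limit read from the data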;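 note: cells exposed to compound overnight for roughly 16 to 18 hours; plate controls were DMSO wells with cells for no effect and medium without cells for full effect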
Wnt3a cs: Wnt3a reporter signal inhibition, confirmation, counter-screen for Gli-SUFU antagonist project, Wnt-LIGHT cells, luminescence, single concentration. shares compounds with Gli-Sufu antag. inhibition, % at 6.25 µM. 2,500 tested, 20% active. Wnt3a-driven luciferase reporter;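 active = mean inhibition above about 25%, limit read from the data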
H9c2 TAG conf: triacylglycerol accumulation inhibitors, retest, confirmation, cell-based, single concentration, Nile Red fluorescence, H9c2; shares compounds with TAG inh; H9c2 lipid accumulation; cells loaded with 200 µM oleic acid; inhibition, % at 12.5 µM; 990 tested, 71% active;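 active = mean inhibition across replicates of 40% or more; inactive = mean inhibition below 40%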;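 note: plate controls were DMSO only wells for no effect and Triacsin C treated wells for full effect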
VP16 Luc counter: Gal4-VP16 luciferase reporter inhibitors, counter-screen for COUP-TFII antagonist project, cell-based, luminescence, HEK293 | shares compounds with COUP-TFII inh | inhibition, % at 8.5 µM | 2,500 tested, 25% active | AID 687007, 2013; in the data active = inhibition above about 13%
COUP-TFII conf: NR2F2 transcriptional activity inhibitors, confirmation, cell-based, luciferase reporter, HEK293, triplicate; shares compounds with COUP-TFII inh; HEK293 NGFI-A luciferase reporter, luminescence; inhibition, % at 8.5 µM; 2,500 tested, 45% active;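 active = mean inhibition over three repeats above a set limit taken from the earlier primary screen, cut at about 38% in these data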;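 note: 100% = cells given the luciferase reporter alone without the COUP-TF2 vector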
* marks the source's active call; other numbers are inactive results; i = inactive; nt = not tested or not shown. In the library only some 2.6% were active in any assay of this set; here they are far more common.

SMILES | 697 NFkB inh | COUP-TFII inh | Jurkat NFkB inh | H9c2 protect | Gli-Sufu antag | TAG inh | Jurkat NFkB conf | 697 NFkB conf | VP16 Luc counter | COUP-TFII conf | others
CCCCC[n+]1cccc2c3ccccc3ccc21 | 60* | 64* | 52* | -11 | 74* | -10 | 46 | 42* | 16* | 60* | Gli antag conf=85*;SufuKO cytotox=27*;Wnt3a cs=33*
O=S1(=O)C=C(Sc2nc3ccccc3s2)c2ccccc21 | -477 | nt | 97* | nt | 24 | nt | 92* | i | nt | nt
O=C(NC1CCN(Cc2ccccc2)CC1)c1ccc2c(c1)[nH]c(=O)n2Cc1ccc(F)cc1 | -8 | 64* | 64* | -5 | 53 | nt | 35 | nt | 3 | 34 | Gli antag conf=28;SufuKO cytotox=21;Wnt3a cs=17
O=C(Nc1ccc(F)cc1)c1ccc(CN2CCc3ccccc3C2)cc1 | -13 | 45* | 58* | 3 | 1 | 1 | 42 | nt | -41 | 34
COc1ccccc1C(=O)Nc1nc2ccccc2s1 | 2 | 91* | 62* | -23 | 67* | -4 | 71* | nt | 78* | 97*
COC(=O)[C@]12C[C@H](CC(=O)NCCCN3CCCC3=O)C(=O)N(Cc3cccc4ccccc34)C1=C[C@H](C(C)(C)C)O[C@@H]2C | nt | 2 | nt | nt | nt | nt | nt | nt | nt | nt
C=CCCC(=O)N1C[C@H]2CCN(C)[C@H]2C[C@H]1c1ccccc1Br | nt | 5 | nt | nt | nt | nt | nt | nt | nt | nt
Cc1ccc(N=C/C(C(=O)C(F)(F)F)=C(\O)c2ccco2)cc1Cl | -185 | -33 | -183 | -12 | -83 | nt | -8 | nt | nt | nt
CCC(C)c1ccc(NC(=O)c2cccs2)cc1 (stereo not drawn) | -381 | -60 | -187 | -20 | -127 | nt | -137 | -294 | nt | nt
c1cc2c(cc1C1=NNC(=NC3CC3)SC1)OCCO2 | 57* | 46* | 60* | -27 | 77* | -4 | 78* | 24 | 52* | 76*
CCOc1ccc2nc(NC(=O)c3ccoc3C)sc2c1 | -374 | -35 | -168 | -30 | 4 | 2 | -106 | -322 | nt | nt
Cc1c(C(=O)O)[nH]c2c1C(=O)CC(c1ccc(C(C)(C)C)cc1)C2 (stereo not drawn) | -12 | 20 | 0 | 1 | 1 | nt | nt | nt | nt | nt
CCN1CCN(c2ncnc3c2c(-c2ccccc2)cn3-c2ccc(F)cc2)CC1 | -45 | 15 | 4 | 12 | nt | 0 | nt | nt | nt | nt
Nc1[nH]n(-c2ccccc2)c(=O)c1N=Nc1ccc2c(c1)OCCO2 | -312 | -60 | -194 | -14 | -128 | 17 | -100 | -196 | nt | nt
COc1cccc(C(=O)/C=C/Nc2cccc(O)c2)c1 | -62 | nt | -199 | -17 | -32 | nt | -182 | nt | nt | nt
CN(C(=O)OC(C)(C)C)c1ccc(-c2nc3ccccc3s2)cc1 | 66* | 97* | 69* | -12 | 90* | -8 | 90* | 48* | 87* | 107*
CCc1ccc(C2=NN(S(C)(=O)=O)C(c3cccs3)C2)cc1 (stereo not drawn) | -231 | -40 | -182 | -6 | -123 | -5 | -65 | nt | nt | nt
O=C(O)c1cc(-c2ccco2)nc2ccccc12 | 29 | -16 | 5 | 0 | -5 | nt | nt | nt | nt | nt
Cc1cc(C)n(-c2nc3c(c(=O)[nH]c(=O)n3C)n2CC(O)COc2ccc(Cl)cc2Cl)n1 (stereo not drawn) | -31 | 8 | 51* | 3 | 17 | 82* | 46 | nt | nt | nt | H9c2 TAG conf=74*
CCCCCCCn1c2c(c(=N)c3ccccc31)CCC2 | 25 | 74* | 72* | -22 | 89* | 15 | 67* | nt | 25* | 75*
CCN1/C(=C/c2ccc3cc(C)ccc3[n+]2CC)Sc2ccccc21 | 86* | 86* | 96* | -36 | 89* | nt | 69* | 49* | 1 | 79*
COc1ccc(CCNc2c(C)c(C)nc3ncnn23)cc1 | 89* | 66* | 70* | -16 | 72* | nt | 65* | 54* | -2 | 52* | Gli antag conf=70*;SufuKO cytotox=45*;Wnt3a cs=28*
c1cnc2ccc(-c3ccc4ncccc4c3)cc2c1 | -346 | -12 | -171 | -8 | -118 | nt | -86 | -338 | nt | nt
Cc1ccc(Oc2ccc(OCC(=O)Nc3ccncc3)cc2)cc1 | 23 | 72* | 65* | -9 | nt | -43 | 77* | nt | 19* | 74*
CCOC(=O)c1sc(NC(=O)c2ccccc2)cc1C | -119 | -39 | -163 | -16 | -80 | 1 | -91 | nt | nt | nt
Cc1cccnc1Nc1nc(-c2ccccn2)cs1 | -347 | -30 | 81* | -1 | -8 | 102 | 8 | -175 | nt | nt
C=CCNc1ncnc2c1cnn2-c1ccc(C)cc1C | -14 | -20 | 8 | -13 | -6 | -4 | nt | nt | nt | nt
CC(=O)c1cn(CCOc2cc(C)ccc2C)c2ccccc12 | 65* | 55* | 48 | -12 | 68* | nt | nt | 83* | 18* | 63* | Gli antag conf=64*;SufuKO cytotox=21;Wnt3a cs=46*
CC[n+]1ccccc1/C=C1\Sc2ccc(C)cc2N1C | -3 | 61* | 69* | -16 | nt | nt | 13 | nt | 9 | 59*

Screening data deposited in PubChem BioAssay by several laboratories.
